# Laboratory results from PubChem BioAssay (EPA / NIEHS).
# Calls of active or inactive are those of the source. The calls were made as follows: active = hit-call score of the fitted dose curve at least 0.9, where 1 is the maximum; inactive = score below 0.9.
# Assay: CCTE_Simmons_MITO_inhib_resp_rate: CCTE's HepG2 Seahorse XF Respirometric Screening Assay at Inhibited Respiratory State [full ETC block], Simmons Lab (AID 2284006)
# Details: actives raise or lower the signal
# Experimental: CCTE_Simmons_MITO is cell-based, respirometric assay using HepG2 cells and a Seahorse XF Analyzer to measure oxygen consumption rates over four temporal phases spanning a total of 72 minutes: pre-injection (pre-treatment), basal (following test compound injection), maximal (following FCCP uncoupler injection), and inhibited (following rotenone/antimycin A injection)CCTE_Simmons_MITO_inhib_resp_rate is one of 4 assay components calculated from the CCTE_Simmons_MITO assay. It is designed to make measurements of inhibited respiration using a form of respirometric reporter, as detected with […] signals by Seahorse XF96 technology. Data from the assay component CCTE_Simmons_MITO_inhib_resp_rate was analyzed at the endpoint, CCTE_Simmons_MITO_inhib_resp_rate_OCR, with bidirectional fitting relative to DMSO as the negative control and baseline of activity. Using a type of respirometric reporter, measures of inhibited respiration for gain or loss-of-signal activity can be used to understand cellular oxygen consumption as it relates to cellular respiration. To generalize the intended target to other relatable targets, this assay endpoint is annotated to the mitochondria intended target family, where the subfamily is respiration.
# Test chemicals were administered as a titrated series of 7 concentrations from 125 nM up to 100 uM [final] prior to kinetic endpoint detection at 6 minute intervals [3 min mix followed by 3 minutes measure] for 72 minutes. Three biological replicates of technical singles were run for every chemical concentration tested. Dimethylsulfoxide [DMSO] was used as the vehicle control. The electron transport chain inhibitor fenpyroximate was used as the positive control for decreased basal respiration and was administered as a titrated series of 6 concentrations from 250 nM up to 2.75 uM [final] with technical triplicates for the top concentration only. The uncoupler 2,4-dintirophenol was used as the positive control for increased basal respiration and was administered as a titrated series of 6 concentrations from 938 nM up to 40 uM [final] with technical triplicates for the top concentration only. A Seahorse XF Analzyer is required to measure the response.
Compound,outcome,AC50
CCOP(=O)(OCC)Oc1nc(Cl)c(Cl)cc1Cl,inactive,–
COCC(=O)N(c1c(C)cccc1C)C(C)C(=O)OC (stereo unspecified),inactive,–
CCOP(=S)(OCC)Oc1nc(Cl)n(C(C)C)n1,inactive,–
CCNP(=S)(OC)O/C(C)=C/C(=O)OC(C)C (stereo unspecified),inactive,–
CC(C)(C)C(=O)C(Oc1ccc(Cl)cc1)n1cncn1 (stereo unspecified),inactive,–
CC1(C)C(C=C(Cl)Cl)C1C(=O)OC(C#N)c1cccc(Oc2ccccc2)c1 (stereo unspecified),inactive,–
CCCCC(O)(Cn1cncn1)c1ccc(Cl)cc1Cl (stereo unspecified),inactive,–
CCSC(=O)N1CCCCCC1,inactive,–
CC(C)N1C(=O)N(c2ccccc2)CSC1=NC(C)(C)C,inactive,–
Cn1c(-c2ccccc2)cc(-c2ccccc2)[n+]1C,inactive,–
Cc1c(COC(=O)[C@@H]2[C@H](/C=C(\Cl)C(F)(F)F)C2(C)C)cccc1-c1ccccc1,inactive,–
Nc1c(Cl)c(F)nc(OCC(=O)O)c1Cl,inactive,–
O=C1C2CC=CCC2C(=O)N1SC(Cl)(Cl)Cl (stereo unspecified),inactive,–
N#Cc1c[nH]cc1-c1cccc2c1OC(F)(F)O2,inactive,–
Cc1ccc(N=CN(C)C=Nc2ccc(C)cc2C)c(C)c1,inactive,–
CCCCC(C#N)(Cn1cncn1)c1ccc(Cl)cc1 (stereo unspecified),inactive,–
CO/N=C(/C1=NOCCO1)c1ccccc1Oc1ncnc(Oc2ccccc2Cl)c1F,–,6.67 µM (active)
CCN(CC)c1nc(C)cc(OP(=S)(OC)OC)n1,inactive,–
COc1ccc(-c2ccccc2)cc1NNC(=O)OC(C)C,inactive,–
COCC(C)N(C(=O)CCl)c1c(C)csc1C (stereo unspecified),inactive,–
CC(C)=CC1C(C(=O)OCc2coc(Cc3ccccc3)c2)C1(C)C (stereo unspecified),inactive,–
